Experimental findings from the OligoGym collection are described below.
Further: reference of the scale not given here.

The target in one experiment is IFT52. In words: pooled miR-30 sensor sort-seq; sequence = guide strand. The note with it: shRNA.
As to TTCATGTTTCACATTTAGCTGC, the sensor-assay potency score (higher = more potent) is -0.162.
The sequence TTTCACATTTAGCTGCTCGTGA showed a sensor-assay potency score (higher = more potent) of 0.557.
On the same count and under the same terms, the result for TAATCCACAGTTTTACTCCATT reads -1.37.

A further experiment concerns the target IGFBP3. Described as above. The note with it: shRNA.
TATCTTTGAATGGAGGGGGTGG yielded a sensor-assay potency score (higher = more potent) of -0.842.
Same read-out and setting: the value for TTTCTTATAAAATCCCTTCTTG was -0.488; that for TAGTCAACTTTGTAGCGCTGGC was -0.23; that for TTCTTGATGATGATTATCTTTG was -1.16.
Same read-out and setting: the result for TAGCATTTCCTGGAGCTGGCGG reads -0.626.
Same read-out and setting: the result for TTTAGCATGCCCTTTCTTGATG reads -1.17; that for TTTCTTGATGATGATTATCTTT, -1.
With TTGATGATGATTATCTTTGAAT, the sensor-assay potency score (higher = more potent) was -0.974.
Regarding TATCTGTGCTCTGAGACTCGTA, the sensor-assay potency score (higher = more potent) was -0.405.
The same measure, in the same setting: the result for ATCTGTGCTCTGAGACTCGTAG reads -0.551.
On the same count and under the same terms, the value for TCGTAGTCAACTTTGTAGCGCT was -0.259.
Take TACTTATCCACACACCAGCAGA: the sensor-assay potency score (higher = more potent) is -1.2.

The next experiment concerns the target IGFBP7. The experiment is described as above. The note with it: shRNA.
In turn, TTATTTTGTATTTCTCTGTGTA returned a sensor-assay potency score (higher = more potent) of 0.738.
TTGCACACGCACACGCCGCTTA returned a sensor-assay potency score (higher = more potent) of -0.533.
The same measure, in the same setting: the value for TATTTCTCTGTGTAAAACCAGT was -0.876; that for ATATTCTCCAGCATCTTCCTTA was 0.0623; that for TATAACTAAAGTGTTAGTGGAT was 0.0715.
The same measure, in the same setting: the value for TTTATTTTGTATTTCTCTGTGT was 0.392; that for TATGGAAGGACCTTGCTCGCAG was 0.0924.
The same measure, in the same setting: the result for TAGAGGAGATACCAGCACCCAG reads -1.77; that for TTTTTGCTGATGCTGAAGCCTG, -1.34; that for TCCATGACTACTTTTAACCATG, -1.58.
TGTCCTTTGAACTCCATAGTGA registered a sensor-assay potency score (higher = more potent) of -0.0168.
Still for that read-out and setting: the result for TAGTCTTGATGTGTGATCTTTA reads -0.24.

Another experiment concerns the target IGLL1. Described as above. The note with it: shRNA.
TGAGACACACCAGTGTAGCCTT returned a sensor-assay potency score (higher = more potent) of 0.221.
Still for that read-out and setting: the value for AGACACACCAGTGTAGCCTTGT was -0.487; that for TCACCGTCAAGATTCCCGGATA was -1.01.
Turning to TTGGGCTGACTTAAAACGGTGA, the sensor-assay potency score (higher = more potent) is -0.209.
Still for that read-out and setting: the result for TGCAGCTGTTGGGCGCAGCAGG reads -1.51; that for TGCTCTGCGATGCAGCTGTTGG, -1.49.
Regarding TACCACGGCCAGACCCAGCAGC, the sensor-assay potency score (higher = more potent) is -0.916.
With TTGTTGTTGCTCTGTTTGGAGG, the sensor-assay potency score (higher = more potent) was -1.19.
Still for that read-out and setting: the result for TACTTGTTGTTGCTCTGTTTGG reads -0.977.
Same read-out and setting: the result for TGGACCGGCTGCTTCCTCCAGG reads -1.11; that for TAGCCTTGTTGGCTTGGAGCTC, -0.995; that for TCAGGTAGCTGCTGGCCGCGTA, -0.554.
